The values that follow come from PubChem BioAssay (NCI).

Structures are written as SMILES. This is part of a sample that, as a whole, favours compounds with a hit. Of some 83,000 tested, about 20% had one in any assay.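 In brief: 96-well plates, 48 h treatment, single concentration, percent growth endpoint.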 A number with no mark means an inactive call. Active and inactive are the calls of the source. How the source made its calls: active means growth percent below 10; inactive means the rest.

The experiment concerns HS 578T breast. Briefly: NCI-60 one-dose screen, 48 h (100 = growth as untreated, 0 = no growth, -100 = all killed). As to conditions: 10 µM.
Turning to `CN1CCN(c2ccc(Nc3nc(N4CCN(S(=O)(=O)c5ccc(F)cc5)CC4)c4sccc4n3)cc2)CC1`, the growth was -47.7% (active).

In the case of `CCCCCc1ccc(S(=O)(=O)Nc2cc(-c3csc(N(C)C(C)=O)n3)ccc2N2CCN(C)CC2)cc1`, the growth was 28.7%.

`CN1CCN(c2ccc(Nc3nc(NCCCNC(=O)C4CCCCC4)c4sccc4n3)cc2)CC1`: the growth is 42.9%.

Take `N[C@@H](CSSC[C@H](N)C(=O)Nc1ccc(OCC2CCCC2)cc1)C(=O)Nc1ccc(OCC2CCCC2)cc1`: the growth is -61.7% (active).

Consider `COc1ccc2nc(Cl)c(-c3cc(-c4ccccc4)nc(=O)[nH]3)cc2c1`, for which the growth is 77.3%.

For the compound `O=C(Nc1ccc(OCc2ccccc2)cc1)Nc1ccc(Cl)c(C(F)(F)F)c1`, the growth was -0.0644% (active).

Consider `COc1ccc2[nH]c(O)c(N=NC(=O)COc3ccc(NC(=O)Nc4ccc(Cl)cc4)cc3)c2c1`, for which the growth was 22.8%.

Turning to `Cc1cc2c(c(O)c1Br)-c1ncoc1C(=O)[C@]1(C)CC[C@H](C(C)C)[C@H]21`, the growth is 54.7%.

For the compound `CCN1CCN(c2ccc(NC(=O)Nc3ccc4c(c3F)CCN4c3ccnc(C(=O)NC)c3)cc2C(F)(F)F)CC1`, the growth is 68.3%.

On to `O=C1Nc2ccc(F)cc2/C1=C/c1cccc(OCc2ccccc2)c1`, for which the growth is 32.3%.

For the compound `Cc1ccc(NC(=O)c2ccc(-n3c(=O)[nH]c4ccccc4c3=O)cc2)cc1`, the growth is 78.3%.

On to `O=C(Nc1ccncc1)c1ccc(-n2c(=O)[nH]c3ccccc3c2=O)cc1`, for which the growth is 92.4%.

In the case of `Cc1ccc(-c2cc(-c3cc4ccccc4nc3Cl)[nH]c(=S)n2)cc1`, the growth is 32.2%.

With `O=C(c1ccc(Cl)cc1)C1[C@H](c2ccc(Br)cc2)[C@@H](c2ccccc2)NC12C(=O)Nc1ccc(Cl)cc12` (some centres not stated), the growth was -14% (active).

In the case of `O=C(O)CCCCCCCCCCN1C(=O)/C(=C/c2cnc(-c3ccc(Cl)cc3)s2)SC1=S`, the growth is 58.6%.

As for `CN1CCN(c2ccc(Nc3nc(N4CCN(S(=O)(=O)c5ccc(Cl)cc5)CC4)c4sccc4n3)cc2)CC1`, the growth was 83.9%.

As to `CN1CCN(c2ccc(C(=O)/C=C/c3cc(Br)ccc3F)cc2)CC1`, the growth is 95.1%.

In the case of `O=c1nc(-c2ccccc2)cc(-c2cc3ccccc3nc2Cl)[nH]1`, the growth was 69.6%.

As for `CC1=C2C(=C[C@@](C)(CO)[C@@H]2O)/C(=N\N)[C@](C)(O)C12CC2`, the growth was -12.5% (active).

With `O=C(c1ccc(O)cc1)C1[C@H](c2ccc(Br)cc2)[C@@H](c2ccccc2)NC12C(=O)Nc1ccc(Br)cc12` (some centres not stated), the growth is -6.2% (active).

In the case of `COc1ccc(C=CC(=O)c2ccc(-n3c(C)nc4c(cnn4-c4ccccc4)c3=O)cc2)cc1`, the growth was 85.5%.

As for `O=C(c1ccc(O)cc1)C1[C@H](c2ccccc2Br)[C@@H](c2ccccc2)NC12C(=O)Nc1ccc(Cl)cc12` (some centres not stated), the growth is 5.54% (active).

For the compound `O=C(c1ccccc1)n1ccc(-c2cc3cc(Br)ccc3oc2=O)n1`, the growth was 48.5%.

Turning to `C#Cc1ccc(S(=O)(=O)Nc2cccc(-c3csc(NC(C)=O)n3)c2)cc1`, the growth was 83.6%.

On to `O=C(N/N=C/c1ccc(-c2cccc([N+](=O)[O-])c2)o1)c1[nH]c2ccc(Br)cc2c1-c1ccccc1`, for which the growth is -2.96% (active).

For the compound `O=C(Nc1nc2ccc([N+](=O)[O-])cc2s1)Nc1cc(Cl)ccc1I`, the growth is -21.5% (active).

As for `C=C(c1ccc(OC)c(N)c1)c1cc(C)nc2ccccc12`, the growth was 38.9%.

For `CNC(=O)c1cccc(N2CCc3c2ccc(NC(=O)Nc2ccc(N4CCN(C)CC4)c(C(F)(F)F)c2)c3F)c1`, the growth is -1.44% (active).

In the case of `COc1ccc([C@H]2C(C(=O)c3ccc(Cl)cc3)C3(N[C@@H]2c2ccccc2)C(=O)Nc2ccc(Br)cc23)cc1` (some centres not stated), the growth was -7.39% (active).

For `CN1CCN(Cc2ccc(C(=O)Nc3cccc(Nc4ccc5cc(O)ccc5n4)c3)cc2C(F)(F)F)CC1`, the growth was -2.79% (active).

For the compound `Brc1ccc(/C=N/Nc2ncnc3sc4c(c23)CCN(Cc2ccccc2)C4)cc1`, the growth was 48.3%.

In the case of `COc1ccc(C(C)=C(c2ccc(OCCCN(C)C)cc2)c2ccc(OCCCN(C)C)cc2)cc1`, the growth is -68.2% (active).

Regarding `C=C(C)[C@@H]1CC[C@]2(C(=O)OC)CC[C@]3(C)[C@H](CC[C@@H]4[C@@]5(C)CC[C@H](N)C(C)(C)[C@@H]5CC[C@]43C)[C@@H]12`, the growth is -59.3% (active).

For the compound `CS(=O)(=O)Nc1ccc(-c2ccc3c(c2)ncn3-c2ccc(NC(=O)Nc3ccc(Br)cc3)cc2)cc1`, the growth is 0.433% (active).

On to `CCCS(=O)(=O)c1oc(-c2ccc(F)cc2)nc1S(=O)(=O)c1ccc(F)cc1`, for which the growth was 56.8%.

`CC(C)CCSc1nc(NC2CC2)c(C#N)c(-c2ccc(C(C)C)cc2)n1`: the growth is 108%.

With `Cc1ccc(-c2nc3ccc(C(=O)N=Nc4c(O)[nH]c5ccc([N+](=O)[O-])cc45)cc3[nH]2)cc1`, the growth was 74.6%.
